This is a sample that favours compounds with a hit; in the whole collection about 1.9% have one here.
S1P4 ag = agonists of human S1P4 receptor; S1P4-expressing cell line, agonist reporter assay; activation, % at 4.98 µM; 220,000 tested, 0.35% active; in the data active = activation above about 11%;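 also: 0% = DMSO vehicle and 100% = reference agonist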
EP2 modulator = modulates human prostaglandin E2 receptor EP2 signaling | 260,000 tested, 0.83% active | EP2-expressing cells, cAMP HTRF FRET, PGE2 co-stimulation | P43116 | induction, % at 25 µM;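 active = compounds whose cAMP rise, as percent of the full-agonist control response, exceeds 60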;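 also: rat C6 glioma line stably carrying human EP2 under a CMV promoter; the protocol text gives 20 µM as final concentration; 100% = response of wells given 1 µM PGE2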
Target sequence (P43116 whole entry, looked up): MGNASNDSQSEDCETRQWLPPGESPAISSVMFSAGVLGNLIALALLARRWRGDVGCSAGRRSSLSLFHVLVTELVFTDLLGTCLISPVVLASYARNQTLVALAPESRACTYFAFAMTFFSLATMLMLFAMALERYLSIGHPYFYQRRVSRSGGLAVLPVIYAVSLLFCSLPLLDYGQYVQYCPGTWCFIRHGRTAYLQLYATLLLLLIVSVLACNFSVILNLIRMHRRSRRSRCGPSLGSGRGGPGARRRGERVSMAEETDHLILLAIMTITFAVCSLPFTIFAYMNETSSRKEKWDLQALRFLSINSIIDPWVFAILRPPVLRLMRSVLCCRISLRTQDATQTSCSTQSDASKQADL
EP2 antag = inhibitors of human EP2 prostaglandin E2 receptor | 260,000 tested, 0.52% active | AID 1422 | P43116 | inhibition, % at 25 µM | C6 glioma cells expressing human EP2, cAMP TR-FRET; cells stimulated with saturating PGE2;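 active = percent inhibition above 40 after rounding to a whole number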;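 also: rat C6 glioma host cells with rolipram phosphodiesterase inhibitor present; the protocol text gives 20 µM as final concentration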
S1P3 antag = S1P3 (human) receptor antagonism. CHO S1P3 NFAT-BLA reporter, FRET fluorescence, antagonist mode. inhibition, % at 4.98 µM. 170,000 tested, 0.27% active. AID 485;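 active = inhibition above the plate cutoff, the mean inhibition of test wells on that plate plus 3 SD, cut at about 28% in these data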;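 also: cells challenged with S1P at its EC80 of 0.8 µM; blue over green emission ratio from cleaved BLA substrate after 4 h stimulation; 0% = S1P-stimulated wells and 100% = unstimulated DMSO-only wells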
S1P4 antagonist = antagonists of human S1P4 receptor; O95977; S1P4-expressing cells, antagonist mode, reporter read-out; inhibition, % at 4.98 µM; 220,000 tested, 0.26% active; AID 1510; in the data active = inhibition above about 29%;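 also: 0% = wells stimulated with agonist and 100% = vehicle wells without agonist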
S1P4 agonist cf = confirmation of human S1P4 receptor agonists | shares compounds with S1P4 ag | S1P4 agonist cell-based reporter assay | activation, % at 4.98 µM | 740 tested, 7% active | AID 1523; in the data active = activation above about 12%;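 also: 0% = vehicle and 100% = full reference agonist response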
S1P1 ag = activates human S1P1, counter-screen for S1P4 agonists; shares compounds with S1P4 ag; S1P1 agonist cell-based assay, activation; activation, % at 4.98 µM; 740 tested, 4% active; AID 1563; in the data active = activation above about 21%;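 also: 0% = vehicle wells and 100% = reference agonist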
Active calls of the source: *; x = no result shown.

SMILES | S1P4 ag | EP2 modulator | EP2 antag | S1P3 antag | S1P4 antagonist | S1P4 agonist cf | S1P1 ag
CCC(c1nnnn1C(C)(C)CC)N(Cc1ccccc1Cl)Cc1cc2cc(C)ccc2[nH]c1=O (centres undefined) | x | 33 | 6 | x | x | x | x
CN(Cc1cc(=O)n2ccsc2n1)C1CCCCC1 | 93* | -11 | 3 | 4 | 0 | -2 | 3
Cc1ncc([N+](=O)[O-])n1CCCc1nnc(N)s1 | x | 21 | 12 | x | x | x | x
CCc1cc(=O)oc2c(CN3CCN(C)CC3)c(O)c(Cl)cc12 | 11* | 18 | 7 | x | -14 | 1 | -2
COc1cccc(-n2nc(C(C)=O)c(C#N)c2-c2ccco2)c1 | 38* | 47 | 8 | -2 | 0 | -2 | -5
Cn1nnc(NC(=O)c2ccc(Cl)cc2Cl)n1 | x | 5 | 11 | x | x | x | x
Cc1cc(C)c2[nH]c(=O)c(CN(Cc3ccco3)C(=S)NCc3ccccc3)cc2c1 | x | -4 | 9 | x | x | x | x
Cc1ccc(NC(=O)CS(=O)CC(=O)NCCCN(C)c2ccccc2)cc1 (centres undefined) | 25* | 1 | 6 | -29 | -7 | -2 | -4
CC(C)(C)c1ccc(C(=O)NC(=S)NCc2cccnc2)cc1 | 3 | 2 | 15 | 1 | -3 | x | x
CCCc1ccc(OCC(=O)Nc2cc(S(=O)(=O)CC)ccc2O)cc1 | 12* | -17 | 14 | 2 | -20 | -1 | 2
COc1cccc(Cn2c3cc(C)sc3c3cnn(CC4CC4)c(=O)c32)c1 | x | 55 | x | x | x | x | x
COc1cc(CN2CCN(C(=O)c3cccc(OC)c3OC)CC2)cc(OC)c1OC | x | -5 | 13 | x | x | x | x
COc1ccc(NC(=O)Cn2cccc2)c(OC)c1 | 35* | 4 | 2 | 9 | -10 | -2 | 0
Cn1c(SCC(=O)N2CCCC2)nnc1-c1ccccc1O | x | 5 | 9 | x | x | x | x
CCOc1ccc(C(O)CN2CCC3(CC2)CC(O)c2cc(OC)ccc2O3)cc1 (centres undefined) | x | -48 | 8 | x | x | x | x
O=C(NC1CCCCC1)C(c1ccc(F)cc1)N(Cc1ccco1)C(=O)c1ccccn1 (centres undefined) | 1 | -5 | 13 | -4 | 7 | x | x
CCC(C(=O)OCC(=O)Nc1c(Cl)cccc1Cl)c1ccccc1 (centres undefined) | 15* | 30 | 12 | -3 | 12 | -1 | -3
COc1ccc2occ(C(=O)c3cccs3)c2c1 | 166* | -22 | 2 | x | -8 | -1 | 3
COc1ccc(-c2nc3ccccc3s2)cc1NC(=O)c1c(OC)cccc1OC | x | -9 | 7 | x | x | x | x
Cc1ccccc1NC(=S)NC(=O)c1cncc(Br)c1 | 16* | -12 | 8 | 9 | -11 | -1 | 7
Cc1ccc(Oc2nc3c(C)cccn3c(=O)c2/C=C(\C#N)C(N)=O)cc1 | 20* | -3 | 21 | 2 | -6 | -1 | -8
CC1OC23CCCCC2C(C#N)(C(=N)O3)C1(C#N)C#N (centres undefined) | 12* | 25 | 5 | x | 11 | -1 | -1
CCc1cc2cc3c(cc2nc1SCC(=O)Nc1ccccc1Cl)OCO3 | x | 44 | 7 | x | x | x | x
COc1ccc(-c2cc(C(F)(F)F)nc(S(C)(=O)=O)n2)cc1 | -1 | 12 | 6 | x | 16 | x | x
CCOc1ccc(/C(O)=C/C(=O)C(=O)Nc2ccc(S(=O)(=O)NC(C)=O)cc2)cc1 | 12* | 8 | 8 | -4 | -15 | -1 | -2
SMILES | S1P4 ag | EP2 modulator | EP2 antag | S1P3 antag | S1P4 antagonist | S1P4 agonist cf | S1P1 ag
CN(C)CCCNC1CCS(=O)(=O)C1 (centres undefined) | x | -7 | 13 | x | x | x | x
Cc1ccc(NC(=O)/C(C#N)=N/Nc2ccc(C(=O)O)cc2)c(C)c1 | -1 | -9 | 2 | -11 | 14 | x | x
O=C(Nc1nnc(SCC(=O)N2CCCC2)s1)C1CCC1 | x | 8 | 5 | x | x | x | x
Cc1nn2c(N3CCC(O)CC3)c3c(nc2c1-c1cccs1)CCC3 | x | -71 | x | x | x | x | x
CCOC(=O)C1=C(c2ccccc2)Nc2nnnn2C1c1cc(OC)ccc1OC (centres undefined) | x | 2 | 13 | x | x | x | x
FC(F)(F)c1cccc(-c2nc3nc(Cl)c(Cl)nc3[nH]2)c1 | 0 | 12 | 11 | 21 | 11 | x | x
